Potency, max response and activity change, positive = activation data for seven compounds are collected here from PubChem BioAssay (Tox21).

The nature of assay [1]: qHTS assay to identify small molecule agonists of the hypoxia (HIF-1) signaling pathway - cell viability counter screen (AID 1224844; calls by dose curve; note: nearly all actives have a fitted effect of over 50% in size; note: potency is the fitted concentration of half-maximal effect). The essentials:
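CellTiter-Glo luminescence read-out, 30 min RT, taken in the same wells as the beta-lactamase HRE reporter assay; HRE-bla ME-180 cells, 0.5% dialyzed FBS, 17 hr compound treatment at 37C, 5% CO2.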
(In general: Quantitative high-throughput screening tests each substance at several concentrations.)

A short description of assay [2]: qHTS assay to identify small molecule agonists of H2AX (AID 1224845; active = well fitted activation curve with a large enough effect in the signal ratio in the repeat runs, not every such curve was filed as active; the % refers to the signal ratio; note: potency is the fitted concentration of half-maximal effect). The essentials:
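Wild-type CHO-K1 cells plated overnight, then exposed 3 hr at 37C to compounds at 15 concentrations (0.76% DMSO). Lysed, then HTRF anti-pH2AX(S139)-cryptate/anti-H2AX-d2 detection after 24 hr at room temperature; emissions 665 and 620 nm.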

Assay [3] can be described thus: qHTS assay to identify small molecule agonists of the hypoxia (HIF-1) signaling pathway (AID 1224846; active = well fitted activation curve with a large enough effect in the signal ratio in the repeat runs, not every such curve was filed as active; the % refers to the signal ratio). The method in brief:
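Beta-lactamase FRET read-out (CCF4-AM substrate) from ME-180 cells carrying an HRE-driven bla reporter, after 17 hrs compound exposure at 37C/5% CO2. Cells were seeded at 2,000 per well in 0.5% dialyzed FBS medium and preincubated 5 hrs.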

Assay [4] in a line: qHTS assay to identify small molecule agonists of H2AX - cell viability counter screen (AID 1224847; calls by dose curve; note: nearly all actives have a fitted effect of over 30% in size; note: potency is the fitted concentration of half-maximal effect). The essentials:
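After overnight plating of 1000 CHO-K1 cells per well, a 15-concentration compound series was applied for 3 hr at 37C. Luminescence from CellTiter-Glo, read following 30 min at room temperature, reflected cell viability.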

Assay [5] in a line: qHTS RealTime-Glo MT Cell Viability Assay in HepG2 cells - 24 hour (AID 1224867). Note: nearly all actives have a fitted effect of over 50% in size. The essentials: (§1)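 HepG2 cells (600/well) were dispensed with RealTime-Glo reagents, incubated 5 h at 37 °C, then treated with compounds in DMSO for up to 40 h. Nonlytic NanoLuc luminescence reflecting viable cells was read at each stated time point.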
A short description of assay [6]: qHTS RealTime-Glo MT Cell Viability Assay in HEK293 cells - 32 hour (AID 1224868). Note: nearly all actives have a fitted effect of over 50% in size. Note: potency is the fitted concentration of half-maximal effect. The method in brief:
(§2)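 HEK293 cells seeded with NanoLuc/prosubstrate reagent, rested 5 h at 37 C, then dosed and kept at 37 C up to 40 h. Nonlytic real-time luminescence from viable cells read at 0, 8, 16, 24, 32 and 40 h.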

Assay [7] is described as follows: A CellTox Green Cytotoxicity Assay to monitor cytotoxicity in HEK293 cells - 0 hour (AID 1224869). Note: nearly all actives have a fitted effect of over 50% in size. The method in brief: (§3)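 Read-out: fluorescence of a cell-impermeant cyanine dye staining DNA of dead cells, proportional to cytotoxicity. HEK293, 600 cells/well with reagent, compound (23 nL DMSO) added after 5 h; reads at 0, 8, 16, 24, 32, 40 h.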
Assay [8] in a line: qHTS RealTime-Glo MT Cell Viability Assay in HepG2 cells - 40 hour (AID 1224870). Note: nearly all actives have a fitted effect of over 50% in size. The essentials: (§4)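 HepG2 cells mixed with RealTime-Glo MT reagents (NanoLuc plus cell-permeant prosubstrate) were seeded at 600 cells/well, incubated 5 h at 37 C/5% CO2, then pinned with compounds in DMSO; nonlytic luminescence tracked viability during 40 h treatment.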
Assay [9] in a line: A CellTox Green Cytotoxicity Assay to monitor cytotoxicity in HEK293 cells - 40 hour (AID 1224871). Note: nearly all actives have a fitted effect of over 45% in size. Note: potency is the fitted concentration of half-maximal effect. The essentials: as §3
Assay [10] in a line: qHTS RealTime-Glo MT Cell Viability Assay in HepG2 cells - 8 hour (AID 1224873). Note: nearly all actives have a fitted effect of over 55% in size. The method in brief:
as §4

Assay [11] can be described thus: qHTS RealTime-Glo MT Cell Viability Assay in HEK293 cells - 40 hour (AID 1224874). Note: nearly all actives have a fitted effect of over 50% in size. Note: potency is the fitted concentration of half-maximal effect. The note with it: RealTime-Glo luminescence; max response: hits give low values. The method in brief:
(§5)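 Luminescence readout at each listed time point; HEK293, 600 cells/well, RealTime-Glo MT reagent added with cells; compounds pinned (23 nL in DMSO) after 5 h at 37 C; continuous culture at 37 C.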

Assay [12] is described as follows: A CellTox Green Cytotoxicity Assay to monitor cytotoxicity in HEK293 cells - 24 hour (AID 1224875). Note: nearly all actives have a fitted effect of over 45% in size. The essentials:
as §3

A short description of assay [13]: A CellTox Green Cytotoxicity Assay to monitor cytotoxicity in HepG2 cells - 16 hour (AID 1224876). Note: nearly all actives have a fitted effect of over 45% in size. The method in brief:
(§6)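 HepG2, 600 cells/well premixed w/ CellTox Green; 5 h settle, 37 C/5% CO2; pintool cpd add (DMSO); 37 C, 40 h; fluorescence read at 0, 8, 16, 24, 32, 40 h.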

The nature of assay [14]: qHTS RealTime-Glo MT Cell Viability Assay in HepG2 cells - 32 hour (AID 1224877). Note: nearly all actives have a fitted effect of over 55% in size. The essentials: as §1
Assay [15] can be described thus: A CellTox Green Cytotoxicity Assay to monitor cytotoxicity in HepG2 cells - 24 hour (AID 1224878). Note: nearly all actives have a fitted effect of over 45% in size. The essentials: as §6
Assay [16] is described as follows: A CellTox Green Cytotoxicity Assay to monitor cytotoxicity in HepG2 cells - 40 hour (AID 1224879). Note: nearly all actives have a fitted effect of over 40% in size. The method in brief: as §6
Assay [17] in a line: qHTS RealTime-Glo MT Cell Viability Assay in HEK293 cells - 0 hour (AID 1224880). The essentials: as §5
Assay [18] is described as follows: qHTS RealTime-Glo MT Cell Viability Assay in HEK293 cells - 16 hour (AID 1224872). Note: nearly all actives have a fitted effect of over 50% in size. Note: potency is the fitted concentration of half-maximal effect. The essentials:
as §2

A short description of assay [19]: qHTS assay to identify small molecule agonists of the estrogen related receptor (ERR) signaling pathway from Tox21 library (AID 1224849; calls by dose curve; note: nearly all actives have a fitted effect of over 15% in size). The note with it: ERR reporter cell line, ONE-Glo luciferase, 18 h; at 92.4 µM (top of the series) unless noted. The essentials: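 Luminescence readout (ONE-Glo, 30 min RT) after 18 h compound exposure at 37 C of NTP-supplied ERR reporter cells; cells were plated 6 h before compound addition by pin tool.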

Assay [20] in a line: qHTS assay to identify small molecule antagonists of the estrogen related receptor (ERR) signaling pathway from Tox21 library (AID 1224848). Note: nearly all actives have a fitted effect of over 50% in size. Note: potency is the fitted concentration of half-maximal effect. The essentials: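 First, 2,000 ERR cells per well were plated and held 6 h at 37 C/5% CO2. Next, compounds in DMSO were pinned in and left 18 h at 37 C. Finally, ONE-Glo was added and luminescence read after 30 min at room temperature.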

Where “and” joins values, the source holds several entries; their conditions need not be identical. Equal entries are not always repeated. Unmarked numbers belong to inactive results. Inconclusive results are not listed. Calls of active or inactive are those of the source. Unless noted, calls come from the whole dose curve; as a rule, active = well fitted curve in the direction sought with a large enough effect in the repeat runs; inconclusive = weak or mixed curves; inactive = no such curve, though single readings can be large; an effect the other way counts as inactive or inconclusive.
% is set by controls: 0 for no effect and ±100 for the full control effect.

Turning to `CC(C)Br`, the Potency entry in [1], in assay [2], in assay [3], in assay [4], in assay [5] and in [6] was “inactive” throughout. In addition, the Potency entry in [7], in [8], in assay [9], in assay [10], in assay [12] and in [13] was “inactive” in each case. The Potency entry in assay [14], in assay [15], in assay [16] and in [17] was “inactive” each time. Moreover, the max response in assay [11] was -13.8%.

Consider `COc1ccc2c3c1O[C@H]1[C@H](O)CC[C@H]4[C@@H](C2)N(C)CC[C@@]341`, for which the Potency entry in assay [1], in [2], in assay [3], in [4], in assay [5] and in assay [6] was “inactive” each time. The Potency entry in assay [7], in [8], in assay [9], in assay [18], in [10] and in assay [12] was “inactive” throughout. The Potency entry in assay [13], in [14], in [15], in [16] and in assay [17] was “inactive” throughout. The max response in [11] is -1.3%.

Take `Clc1ccc(C(c2ccc(Cl)cc2)C(Cl)Cl)cc1`: the Potency was 49 µM (active) in assay [1]; 89.8 µM (active) in [2]; 80 µM (active) in assay [4]; 49.8 µM (active) and 43.6 µM (active) in [6]; 55.8 µM (active) and 49 µM (active) in [9]; 44.4 µM (active) and 43.6 µM (active) in assay [18]. In addition, the Potency in assay [11] is 49.8 µM (active) and 43.6 µM (active). Further, in [19], the activity change, positive = activation was -36.3% and -43.8%. In addition, the Potency result in assay [5], in assay [7], in assay [8], in [10], in assay [14] and in [15] was “inactive” each time. In addition, the Potency result in assay [16] and in assay [17] was “inactive” throughout.

In the case of `O=C1C[C@@H]2OCC=C3CN4CC[C@]56c7ccccc7N1[C@H]5[C@H]2[C@H]3C[C@H]46`, the Potency entry in assay [1], in assay [2], in assay [4], in [5], in [7] and in assay [8] was “inactive” throughout. The Potency entry in assay [9], in assay [10], in assay [12], in [13], in [14] and in assay [15] was “inactive” each time. The Potency result in assay [16] and in [17] was “inactive” in each case. Moreover, the activity change, positive = activation in assay [19] was -3.01% [at 42.5 µM].

With `C[C@H]1[C@H](c2ccc(Cl)cc2)SC(=O)N1C(=O)NC1CCCCC1`, the Potency entry in assay [1], in assay [2], in [4], in [5], in assay [7] and in [8] was “inactive” in each case. The Potency entry in [9], in assay [12], in assay [13], in assay [14], in assay [15] and in [16] was “inactive” each time. In addition, the Potency result in assay [17] was “inactive”. Moreover, the Potency in assay [20] is 30.6 µM (active); in [6], 49 µM (active); in assay [18], 38.9 µM (active); in assay [11], 43.6 µM (active). In assay [19], the activity change, positive = activation is -41.4%.

As to `CN1[C@@H]2CC[C@H]1CC(O)C2` (stereo partly drawn), the Potency result in assay [1], in assay [2], in assay [4], in assay [5], in assay [6] and in [7] was “inactive” each time. Also, the Potency result in [8], in assay [9], in assay [18], in assay [10], in [12] and in [13] was “inactive” each time. The Potency entry in [14], in assay [15], in assay [16] and in assay [17] was “inactive” in each case. Further, the max response in assay [11] was 15.4%.

Consider `Brc1ccc(Oc2ccc(Br)cc2Br)c(Br)c1`, for which the Potency result in [1], in [2], in assay [20], in assay [5], in assay [7] and in [8] was “inactive” each time. Further, the Potency entry in assay [9], in [10], in [12], in assay [14], in assay [15] and in assay [16] was “inactive” in each case. Also, the Potency result in assay [17] is “inactive”. The Potency in [4] was 113 µM (active); in [6], 49 µM (active); in assay [11], 49 µM (active). Also, the activity change, positive = activation in assay [19] was 13%.
